# Data published in the supplement of paper PMC12339681.
# Counter-ions that a name gives are not always drawn.
# Test system: PBMC-derived induced microglia-like cells (piMGLC)
# Experiment: synaptosome phagocytic index relative to DMSO control (fraction of DMSO); higher = more phagocytosis
# Conditions: concentration: 10 uM (2 uM for compounds listed in Table S2); pretreatment time: 24 h; assay time: 3 h
row,SMILES,synaptosome phagocytic index
1,CCc1cccc2c3c([nH]c12)C(CC)(CC(=O)O)OCC3 (configuration not stated) [Etodolac],1.01
2,Nc1nc2c(ncn2COCCO)c(=O)[nH]1 [Acyclovir],0.731
3,CO/N=C(\C(=O)N[C@@H]1C(=O)N2C(C(=O)O)=C(C[N+]3(C)CCCC3)CS[C@H]12)c1csc(N)n1 [Cefepime_(Dihydrochloride_Monohydrate)],0.597
4,OC(CN1CCN(c2cccc(Cl)c2)CC1)C(c1ccccc1)c1ccccc1 (configuration not stated),1.01
5,Nc1ccn([C@@H]2CS[C@H](CO)O2)c(=O)n1 [Lamivudine],0.89
6,NS(=O)(=O)Cc1noc2ccccc12 [Zonisamide],0.742
7,COc1cc2nc(C3CC3)nc(N3CCN(c4ccccc4OC)CC3)c2cc1OC,0.0572
8,CCn1ncc2c(NC3CCOCC3)c(-c3nnc(Cc4sc(C)nc4C)o3)cnc21,0.266
9,CCN(CC)CC(=O)Nc1c(C)cccc1C [Lidocaine_(hydrochloride)],0.925
10,OC(CCN1CCCCC1)(c1ccccc1)C1CCCCC1 (configuration not stated) [Trihexyphenidyl_(hydrochloride)],1.24
11,CC(=O)N1CCc2c(c(N3CCCc4cc(-c5cnn(C)c5)c(C(F)F)cc43)nn2C2CCOCC2)C1,0.59
12,CC1(C)S[C@@H]2[C@H](NC(=O)[C@H](N)c3ccc(O)cc3)C(=O)N2[C@H]1C(=O)O [Amoxicillin_(sodium)],0.69
13,CN(C)C(=O)c1cc2cnc(Nc3ccc(N4CCNCC4)cn3)nc2n1C1CCCC1 [Ribociclib_hydrochloride],0.332
14,C[C@@H](c1ncncc1F)[C@](O)(Cn1cncn1)c1ccc(F)cc1F [Voriconazole],0.893
15,C[C@H]1OC[C@]2(c3cc(NC(=O)c4cnc(C(F)F)cn4)ccc3F)N=C(N)SC[C@H]12 [Elenbecestat],0.918
16,O=C1Nc2ccc(Cl)cc2[C@@](C#CC2CC2)(C(F)(F)F)O1 [Efavirenz],0.473
17,NC(=O)[C@H](Cc1c[nH]c2ccccc12)NC(=O)CNC(=O)[C@H](CCCN=C(N)N)NC(=O)[C@@H]1C[C@@H](O)CN1C(=O)[C@@H](N)Cc1ccc(F)cc1 [Nemifitide_(diTFA)],0.903
18,CCOC(=O)C1=C(C)NC(C)=C(C(=O)OC)C1c1cccc(Cl)c1Cl (configuration not stated) [Felodipine],1.04
19,Nc1nc(NC2CC2)c2ncn([C@H]3C=C[C@@H](CO)C3)c2n1 [Abacavir_(sulfate)],1.1

row,SMILES,synaptosome phagocytic index
1,COC[C@@H](c1ccc(C(F)(F)F)cc1)N1CCN(C2(C)CCN(C(=O)c3c(C)ncnc3C)CC2)C[C@@H]1C [Vicriviroc_(maleate)],0.947
2,Nc1ccn([C@@H]2O[C@H](CO)[C@@H](O)[C@@H]2O)c(=O)n1 [Cytarabine],0.44
3,CC(C)(O/N=C(\C(=O)N[C@@H]1C(=O)N2C(C(=O)[O-])=C(C[n+]3ccccc3)CS[C@H]12)c1csc(N)n1)C(=O)O [Ceftazidime],1.05
4,Cc1cc(=O)n(-c2ccccc2)n1C [Antipyrine],0.601
5,O=C1N[C@@H](Cc2cnc[nH]2)C(=O)N2CCC[C@@H]12 [Cyclo(his-pro)_(TFA)],0.449
6,C[C@@]1(c2cc(NC(=O)c3ccc(C#N)cn3)ccc2F)C=CSC(N)=N1 [Atabecestat],0.547
7,O=C1N=C(O)NC1(c1ccccc1)c1ccccc1 [Phenytoin_(sodium)],0.725
8,OCCOCCN1CCN(C(c2ccccc2)c2ccc(Cl)cc2)CC1 (configuration not stated) [Hydroxyzine_(dihydrochloride)],0.957
9,COc1ccc(OCCN2CCN(C(=O)c3cc4ccccc4[nH]3)CC2)cc1,1.22
10,COc1ccc(C2CNC(=O)C2)cc1OC1CCCC1 (configuration not stated) [Rolipram],0.814
11,CC(C)c1ccc(CC(=O)N2CCN(c3ccc(C#N)nn3)CC2)cc1,0.943
12,CC(C)[C@H]1C(=O)N[C@@H](CCCNC(=N)N)C(=O)NCC(=O)N[C@@H](CC(=O)O)C(=O)N[C@H](Cc2ccccc2)C(=O)N1C [Cilengitide],1.09
13,CN1CCN(C2=Nc3ccccc3Nc3ccccc32)CC1 [Deschloroclozapine],0.876
14,Nc1ccccc1NC(=O)c1ccc(CNC(=O)OCc2cccnc2)cc1 [Entinostat],0.753
15,C=C[C@H]1CN2CC[C@H]1C[C@@H]2[C@@H](O)c1ccnc2ccc(OC)cc12 [Quinidine],0.962
16,CCCCCCCC(=O)c1c(O)cc(O)cc1CC(=O)OCC [Cytosporone_B],0.114
17,CC1=NN(c2ccccc2)C(=O)C1 [Edaravone],0.555
18,O=C(CCCN1CCC(O)(c2ccc(Cl)cc2)CC1)c1ccc(F)cc1 [Haloperidol],1.05
